We go through eight compounds from PubChem BioAssay (NCI).

About 83,000 compounds went through this panel and 20% of them were active in at least one assay; those are over-represented in the sample as a whole.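 In brief: 96-well plates, 48 h treatment, single concentration, percent growth endpoint.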 A number with no mark means an inactive call. The source made the active and inactive calls. Rule for the calls: active = growth percent below 10; inactive = the rest.

Test systems include SK-MEL-2 melanoma; EKVX NSCLC; SN12C renal; UO-31 renal; TK-10 renal; ACHN renal; CAKI-1 renal; A498 renal; CCRF-CEM leukemia; MOLT-4 leukemia; SR leukemia; RPMI-8226 leukemia; OVCAR-8 ovarian; OVCAR-5 ovarian; OVCAR-4 ovarian; SK-OV-3 ovarian; IGROV1 ovarian; OVCAR-3 ovarian; HS 578T breast; NCI/ADR-RES ovarian.
What all share (test): NCI-60 one-dose screen, 48 h (100 = growth as untreated, 0 = no growth, -100 = all killed)
Holding throughout (details): 10 µM unless noted

Consider `CC(C)(C)[C@H](OCc1cn([C@H]2C[C@@H](O)[C@@H](CO)O2)c(=O)[nH]c1=O)c1ccc(C#Cc2ccccc2)cc1[N+](=O)[O-]`, for which the growth was 81.3% in the test on SK-MEL-2 melanoma; 67.4% in the test on EKVX NSCLC; 88.5% in the test with SN12C renal; 72% in the test with UO-31 renal; 61.7% in the test on TK-10 renal; 77.4% in the test with ACHN renal. Moreover, the growth was 79.3% in the test on CAKI-1 renal; 95% in the test on A498 renal; 72.2% with CCRF-CEM leukemia; 57.6% with MOLT-4 leukemia; 35.7% in the test with SR leukemia; 36.8% with RPMI-8226 leukemia. The growth was 87% in the test on OVCAR-8 ovarian; 97.6% with OVCAR-5 ovarian; 85% in the test on OVCAR-4 ovarian; 93.5% in the test with SK-OV-3 ovarian; 88% in the test with IGROV1 ovarian; 87.7% in the test with OVCAR-3 ovarian. Further, the figures for the growth in the test with HS 578T breast and in the test on NCI/ADR-RES ovarian were 77.9% and 87.5%, respectively.
Turning to `Cc1cc(C)n(C(=O)CSc2nc3sc4c(c3c(=O)n2-c2ccccc2)CCCCC4)n1`, the growth in the test on SK-MEL-2 melanoma is 98.3%; in the test with EKVX NSCLC it was 97%; with SN12C renal, 91.9%; with UO-31 renal, 90.6%; in the test with TK-10 renal, 101%; in the test with ACHN renal, 100%. In addition, the growth in the test on CAKI-1 renal is 95.2%; with A498 renal, 99.5%; in the test with CCRF-CEM leukemia it was 95.5%; with MOLT-4 leukemia, 95.2%; in the test on SR leukemia, 97.8%; in the test with RPMI-8226 leukemia, 103%. Also, the growth was 100% in the test with OVCAR-8 ovarian; 105% with OVCAR-5 ovarian; 94.2% in the test with OVCAR-4 ovarian; 99% in the test with SK-OV-3 ovarian; 107% in the test on IGROV1 ovarian; 104% in the test on OVCAR-3 ovarian. The growth is 96.8% in the test with HS 578T breast and 104% in the test with NCI/ADR-RES ovarian.
For the compound `CCCCCCCCCCCCCCCCCCOc1ccccc1CC(=O)OCC[N+]1(C)CCCCC1`, the growth in the test on SK-MEL-2 melanoma was 80.3%; in the test with EKVX NSCLC it was 63.1%; with SN12C renal, 24.2%; in the test with UO-31 renal, 73.8%; with TK-10 renal, 66.2%; in the test with ACHN renal, 94.7%. The growth in the test with CAKI-1 renal was 65.5%; with A498 renal it was 83.3%; in the test with CCRF-CEM leukemia, 6.32% (active); with MOLT-4 leukemia, 6.43% (active); in the test on SR leukemia, 10%; in the test on RPMI-8226 leukemia it was -10.2% (active). In addition, the growth is 21.9% in the test with OVCAR-8 ovarian; 54.8% with OVCAR-5 ovarian; 32% in the test with OVCAR-4 ovarian; 96.6% in the test on SK-OV-3 ovarian; -32.1% (active) with IGROV1 ovarian; 61.7% with OVCAR-3 ovarian. For the same compound, the growth with HS 578T breast is 62.3%; in the test with NCI/ADR-RES ovarian, 92.3%.
For the compound `CCN(CC)CCCNC(=O)c1c2c(n3ccccc13)C(=O)c1ncccc1C2=O`, the growth is -55.3% (active) with SK-MEL-2 melanoma; -84.5% (active) with EKVX NSCLC; -56% (active) with SN12C renal; -19.8% (active) in the test on UO-31 renal; -0.124% (active) with TK-10 renal; -34.5% (active) in the test on ACHN renal. The growth with CAKI-1 renal was 11.8%; in the test with A498 renal, -73% (active); in the test with CCRF-CEM leukemia, -36.2% (active); with MOLT-4 leukemia, -40.6% (active); in the test with SR leukemia, -22.6% (active); with RPMI-8226 leukemia, -23.8% (active). Besides, the growth with OVCAR-8 ovarian was -56.1% (active); in the test with OVCAR-5 ovarian it was -8.93% (active); in the test with OVCAR-4 ovarian, -83.4% (active); in the test with SK-OV-3 ovarian, -41.4% (active); in the test on IGROV1 ovarian it was -40.3% (active); in the test on OVCAR-3 ovarian, -39.5% (active). The growth was 37.5% in the test on HS 578T breast and 3.02% (active) with NCI/ADR-RES ovarian.
On to `O=C1c2cccnc2C(=O)c2c1c(C(=O)OCCCN1CCOCC1)c1ccccn21`, for which the growth was -57.5% (active) in the test with SK-MEL-2 melanoma; 19.6% in the test on EKVX NSCLC; -19.3% (active) in the test with SN12C renal; -42.6% (active) in the test with UO-31 renal; 21.9% with TK-10 renal; -37.3% (active) in the test on ACHN renal. For the same compound, the growth with CAKI-1 renal was -11.4% (active); in the test with A498 renal it was -20.2% (active); in the test on CCRF-CEM leukemia, -5.87% (active); in the test with MOLT-4 leukemia, 0.0972% (active); in the test with SR leukemia, -2.21% (active); with RPMI-8226 leukemia, -17.2% (active). The growth in the test on OVCAR-8 ovarian is -46.2% (active); with OVCAR-5 ovarian it was -11.2% (active); with OVCAR-4 ovarian, -19.1% (active); with SK-OV-3 ovarian it was -11.6% (active); in the test on IGROV1 ovarian it was -3.82% (active); in the test with OVCAR-3 ovarian, 2.32% (active). Also, the growth in the test on HS 578T breast is 26.9%; in the test with NCI/ADR-RES ovarian it was -13.7% (active).
Turning to `COC(=O)c1nc(-c2ccccc2)oc1S(=O)(=O)N1CCN(c2ccc(OC)cc2)CC1`, the growth was 106% with SK-MEL-2 melanoma; 88.2% in the test on EKVX NSCLC; 85.4% in the test with SN12C renal; 66.1% with UO-31 renal; 68.1% with TK-10 renal; 66.4% in the test on ACHN renal. In addition, the growth is 79.3% with CAKI-1 renal; 121% with A498 renal; -11.9% (active) in the test with CCRF-CEM leukemia; 25.1% in the test on MOLT-4 leukemia; -1.38% (active) with SR leukemia; 37.3% in the test on RPMI-8226 leukemia. Besides, the growth with OVCAR-8 ovarian was 83.8%; in the test on OVCAR-5 ovarian, 88.7%; in the test with OVCAR-4 ovarian it was 88.7%; in the test on SK-OV-3 ovarian, 104%; with IGROV1 ovarian it was 71.7%; with OVCAR-3 ovarian, 45.4%. Moreover, the values for the growth with HS 578T breast and with NCI/ADR-RES ovarian were 89.2% and 104%, respectively.
In the case of `COc1ccc(S(=O)(=O)N(C)c2oc(-c3ccc(Cl)cc3)nc2C#N)cc1`, the growth with SK-MEL-2 melanoma was 85%; with EKVX NSCLC, 86.8%; with SN12C renal, 88.4%; in the test on UO-31 renal it was 72.2%; in the test on TK-10 renal, 94.3%; in the test on ACHN renal, 101%. Besides, the growth was 75.6% in the test on CAKI-1 renal; 63.8% with A498 renal; 72.2% in the test on CCRF-CEM leukemia; 59.4% in the test on MOLT-4 leukemia; 29.3% in the test on SR leukemia; 69.7% in the test on RPMI-8226 leukemia. Moreover, the growth in the test with OVCAR-8 ovarian is 96%; with OVCAR-5 ovarian it was 94.6%; in the test on OVCAR-4 ovarian it was 76.4%; in the test on SK-OV-3 ovarian, 91.2%; with IGROV1 ovarian, 77.7%; in the test with OVCAR-3 ovarian, 82.2%. Moreover, the growth with HS 578T breast is 64.9%; with NCI/ADR-RES ovarian, 58.6%.
Turning to `C#C[C@]1(O)CC[C@H]2[C@@H]3CC=C4c5sc(-c6cccc(C)c6)nc5CC[C@]4(C)[C@H]3CC[C@@]21C`, the growth was 86.9% in the test on SK-MEL-2 melanoma; 68% with EKVX NSCLC; 71.3% with SN12C renal; 34.1% in the test with UO-31 renal; 110% in the test with TK-10 renal; 63.7% in the test on ACHN renal. The growth with CAKI-1 renal was 27.2%; in the test on A498 renal, 94.9%; with CCRF-CEM leukemia it was 49.6%; in the test with MOLT-4 leukemia, 44.2%; with SR leukemia, 38.6%; in the test on RPMI-8226 leukemia it was -6.87% (active). Besides, the growth in the test with OVCAR-8 ovarian is 89.9%; in the test with OVCAR-5 ovarian, 73.8%; in the test on OVCAR-4 ovarian it was 81.2%; in the test with SK-OV-3 ovarian, 88.9%; in the test with IGROV1 ovarian it was 68.8%; with OVCAR-3 ovarian, 89.2%. The values for the growth in the test on HS 578T breast and in the test with NCI/ADR-RES ovarian were 40.8% and 80.9%, respectively.
